# About 83,000 compounds went through this panel and 20% of them were active in at least one assay; those are over-represented in the sample as a whole.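 Method: cells in 96-well plates; compound added at one concentration; 48 h incubation; percent growth measured; values under 10 scored active.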 A number with no mark means an inactive call. Calls of active or inactive are those of the source.
# Columns and labels:
# Test in all cases: NCI-60 one-dose screen, 48 h (100 = growth as untreated, 0 = no growth, -100 = all killed)
# Conditions in all cases: 10 µM unless noted
# NCI-H23 lung = system: NCI-H23 lung
# NCI-H226 lung = system: NCI-H226 lung
# NCI-H322M lung = system: NCI-H322M lung
# HOP-62 NSCLC = system: HOP-62 NSCLC
# NCI-H460 lung = system: NCI-H460 lung
# HOP-92 NSCLC = system: HOP-92 NSCLC
# NCI-H522 lung = system: NCI-H522 lung
# A549/ATCC NSCLC = system: A549/ATCC NSCLC
# 786-0 renal = system: 786-0 renal
# COLO 205 colon = system: COLO 205 colon
# DU-145 prostate = system: DU-145 prostate
# K-562 leukemia = system: K-562 leukemia
# MALME-3M melanoma = system: MALME-3M melanoma
# MDA-MB-231 breast = system: MDA-MB-231 breast
# RXF 393 renal = system: RXF 393 renal
# SF-268 CNS = system: SF-268 CNS
# SF-295 CNS = system: SF-295 CNS
# SF-539 CNS = system: SF-539 CNS
# UACC-257 melanoma = system: UACC-257 melanoma
# M14 melanoma = system: M14 melanoma
SMILES,growth (NCI-H23 lung),growth (NCI-H226 lung),growth (NCI-H322M lung),growth (HOP-62 NSCLC),growth (NCI-H460 lung),growth (HOP-92 NSCLC),growth (NCI-H522 lung),growth (A549/ATCC NSCLC),growth (786-0 renal),growth (COLO 205 colon),growth (DU-145 prostate),growth (K-562 leukemia),growth (MALME-3M melanoma),growth (MDA-MB-231 breast),growth (RXF 393 renal),growth (SF-268 CNS),growth (SF-295 CNS),growth (SF-539 CNS),growth (UACC-257 melanoma),growth (M14 melanoma)
Cc1cc2nc3c4cccc(O)c4n(CCN(C)C)c3nc2cc1C,32.3%,37%,38%,31.7%,9.09% (active),55.1%,31%,20.4%,40.4%,59.7%,29.8%,6.28% (active),32.9%,28.1%,35.1%,51.1%,32.1%,25.7%,63.5%,44.2%
NCCCCCCNc1cc(-c2cccc(OC(F)(F)F)c2)nc2ccc(N3CCCC3)cc12,0.0621% (active),81.2%,-13.1% (active),-33.3% (active),-91.8% (active),39.3%,-44.5% (active),16.6%,-65.2% (active),-62.1% (active),-17.4% (active),-52.6% (active),-93.8% (active),-79.9% (active),-90.8% (active),-3.93% (active),-69.1% (active),-87.6% (active),-67.7% (active),-71.4% (active)
C=C(C)[C@@H]1CC[C@]2(C(=O)N3CCN(C)CC3)CC[C@]3(C)[C@H](CC[C@@H]4[C@@]5(C)C/C(=C/c6ccncc6)C(=O)C(C)(C)[C@@H]5CC[C@]43C)[C@@H]12,74.4%,61.9%,85.4%,85.1%,37.2%,39.7%,47.6%,40.4%,65%,53.7%,72.7%,21%,62%,74.3%,49.4%,62.3%,75.2%,73.4%,56.9%,68.5%
COc1cc2oc(-c3cccc(C(=O)Nc4ccc(Br)cc4)c3)cc(=O)c2c(OC)c1OC,77.7%,10.7%,62.4%,58%,36.2%,50.9%,60.9%,52.3%,67.4%,54.4%,57.6%,48.9%,80.9%,30.8%,-2.47% (active),61.8%,52.9%,65%,80.1%,27%
NS(=O)(=O)c1ccc(Cn2c(SCC(=O)N/N=C/c3ccccc3O)nc3ccccc3c2=O)cc1,63.2%,57%,46.8%,35.5%,49.1%,54%,-1.28% (active),69.4%,71.1%,29.1%,72.5%,36.6%,59%,30.1%,72.2%,38.2%,65.9%,54.3%,70.6%,42%
O=C(Cc1ccccc1)NNc1nc(Cl)nc(N2CCN(C(c3ccccc3)c3ccccc3)CC2)n1,83%,94.2%,89.7%,98.6%,102%,74.3%,-26.6% (active),98.5%,95.4%,98.6%,110%,9.78% (active),99.6%,84.4%,85.8%,100%,98.6%,102%,90.6%,81.6%
CCOC(=O)Oc1c(OC)cc(C(=O)c2ccc(OC)c(OC(=O)CCl)c2OC)cc1OC,32.5%,64.5%,45.2%,16.9%,10.4%,57%,8.85% (active),22.9%,19.2%,94.8%,12.5%,10.4%,50.8%,33%,-17.9% (active),43.8%,20.7%,-16.9% (active),48.5%,-15% (active)
CCC(=O)Oc1ccc(/C(=C(\C)c2ccccc2)c2ccc(OCCN3CCCCC3)cc2)cc1,75.1%,82.9%,82%,76%,72%,86.5%,74.4%,71.1%,67.3%,32.7%,91.5%,17.1%,79%,91.1%,73.9%,80.3%,86.5%,62.2%,72.1%,72.3%
C=CC(=O)N[C@@H](/C=C/C(=O)OCC)Cc1ccc(-c2cc(Cl)cc(Cl)c2)cc1,15.6%,10.8%,58.9%,36%,9.25% (active),14.8%,3.13% (active),11.6%,11.8%,6.63% (active),16.9%,8.57% (active),4.14% (active),9.36% (active),-10.1% (active),32.1%,21.8%,56.8%,-2.68% (active),24.7%
CC1(C)CC[C@]23CC[C@]4(C)[C@H](CC[C@@H]5[C@@]6(C)CCCNC(C)(C)[C@@H]6CC[C@]54C)[C@H]2[C@H]1OC3,41.2%,34.8%,-21.4% (active),27.7%,-60.6% (active),-37.2% (active),9.35% (active),-45.6% (active),-96.2% (active),-68.2% (active),-8.9% (active),-39.7% (active),-63.4% (active),-62.8% (active),-65.3% (active),38.2%,-65% (active),38.7%,45.1%,-77.2% (active)
COc1ccc(C(=O)c2cc(C)c(OC)c(C)c2)c(OC)c1N(C(=O)CCl)C(=O)CCl,20.8%,7.88% (active),36.2%,9.36% (active),1.32% (active),7.45% (active),6.33% (active),13.4%,13.2%,-39.4% (active),0.0631% (active),9.77% (active),49.8%,-1.61% (active),23.7%,24.6%,5.4% (active),-21.1% (active),46.2%,-20.7% (active)
COc1cc2c(=O)n(CCN)c3c4cc5c(cc4ccc3c2cc1OC)OCO5,14.2%,-66% (active),-72.1% (active),-51.2% (active),-76.5% (active),49.6%,-7.78% (active),-76.5% (active),-79.3% (active),-0.566% (active),-83.2% (active),-55% (active),-72.3% (active),-81.7% (active),-76.8% (active),-59.6% (active),25%,-75.9% (active),33.8%,-50.8% (active)
Cc1ccc(S(=O)(=O)NNC(=O)/C(=C\c2ccc(Cl)cc2)c2nc3ccccc3s2)cc1,96.4%,81.2%,92.7%,109%,86%,87.3%,91.7%,91.9%,99.5%,117%,101%,84%,98.6%,95.6%,101%,91.9%,103%,104%,98%,86%
COc1cc(NC(C)CCCNC(=O)CCC(=O)NCCCNCCCCCCCCCCNCCCNC(=O)CCC(=O)NCCCC(C)Nc2cc(OC)cc3cccnc23)c2ncccc2c1 (stereo not given),63.4% [8 µM],58.6% [8 µM],32.1% [8 µM],101% [8 µM],81% [8 µM],59% [8 µM],57.1% [8 µM],63.7% [8 µM],92.5% [8 µM],26.7% [8 µM],71.8% [8 µM],51.2% [8 µM],38.9% [8 µM],34.6% [8 µM],88.1% [8 µM],66% [8 µM],97% [8 µM],75.7% [8 µM],47.1% [8 µM],87% [8 µM]
Cc1ccc(-n2c3c(c(-c4ccccc4)c2-c2ccccc2)C2=NCCN2C=N3)cc1,84.2%,72%,96.6%,97.6%,90.9%,87%,80.2%,93.7%,95%,101%,95%,64.2%,97.9%,80.5%,101%,96.2%,99.2%,95.4%,104%,95.7%

# From PubChem BioAssay (NCI)
